From the supplement of paper PMC11417369 come the findings set out here.

± gives the standard deviation of the averaged measurements. Over roughly 25,000 sequences, “ln(normalized median fluorescence intensity)” has its median near 8.6; the highest 2% begin near 10. This excerpt belongs to a sample that is enriched for the highest values.

For this experiment, the system named is PfAP2-EXP AP2 domain (GST-tagged). Nature of the experiment: gcPBM binding intensity (ln(normalized median fluorescence intensity)); higher = stronger DNA binding. Summed up:
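Binding intensity is the highest Masliner-normalised natural-log median intensity over replicate spots in either probe orientation. To obtain it, GST-tagged P. falciparum DNA-binding domains made in E. coli were incubated for 1 h on an Agilent 4 × 180k array of primer-extended double-stranded 36-bp intergenic genomic probes plus negative controls. Detection used Alexa488 anti-GST antibody with scanning at 488 nm.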
“AAAATATTTCATATATGTACTTAAAAAAAAAAAAAA [XGTACX_site5399]”: the “gcPBM binding intensity (ln)” value was 8.27 ± 0.38.

“CCTTACTTCTTATAAAGTACCCAATGATATACATTA [XGTACX_site1554]”: the “gcPBM binding intensity (ln)” value is 8.41 ± 0.31.

As for “TATGTGAAATAAGGATGTACAATTTTGATTTCCCCA [XGTACX_site8389]”, the “gcPBM binding intensity (ln)” value came to 8.86 ± 0.52.

Turning to “GTTATACATTTGAAAAGTACTCATGATTTTTTTTTT [XGTACX_site8177]”, the “gcPBM binding intensity (ln)” value is 8.75 ± 0.45. To “TTTAAAAAATTATATTCACACACATACACATATATA [CACACA_site8076]” belongs 8.51 ± 0.59; to “ATATATATATATATATGTACATATTTTTAATTATAA [XGTACX_site7444]”, 9.86 ± 0.13.

As for “TAAATAAATAAAAAAACACACATATAAATATAAATA [CACACA_site7815]”, the “gcPBM binding intensity (ln)” value is 8.56 ± 0.4. For “ATATATATATATATATGTACTAAATATTCATCCTTA [XGTACX_site6039]” the value was 10.2 ± 0.3; for “TTATACTAAATGAACACACACACATATATATATATA [CACACA_site99]”, 10 ± 0.5; for “ACAAAAATATTATATTGTACATTATTAGTTCATATT [XGTACX_site6750]”, 8.5 ± 0.3.

For “GTGAGTGAAATATGCAAACACACACCCGAAAAATGT [CACACA_site3197]”, the “gcPBM binding intensity (ln)” value came out at 8.7 ± 0.57. For “TTTTTTTTTAAAACATAATAAAAAATAAAACAACCT [GTGCAC_negctrl_site92]” the value was 8.77 ± 0.28; for “GGATAAAATGCTACGAGTACATAAGCATTTTTCCCT [XGTACX_site7796]”, 8.73 ± 0.35; for “AATAAATAAAGAAGTACACACATATATATATATATA [CACACA_site4314]”, 10.1 ± 0.41. For “AACAAATACAGACACACACACACACTAATAAAAAAA [CACACA_site8067]” the value was 8.66 ± 0.52; for “GCCATAAAAATATATACACACATAAAAAAAAATTAT [CACACA_site1176]”, 8.36 ± 0.53; for “GTTTGATAACACCTACAAACTCTTTTTTTTTTTTTT [CACACA_negctrl_site1134]”, 8.41 ± 0.53. For the sequence “TATATATATGTATGATGTACATATATGCATATATAT [XGTACX_site3399]”, the “gcPBM binding intensity (ln)” value turned out to be 8.54 ± 0.23. To “ATACATACATACATACGTACATATGTATATATATAT [XGTACX_site8498]” belongs 9.7 ± 0.19; to ATATATATATATATAGTGCACATTTATATAATTATT, 10.3 ± 0.17. As to “AAAAAAAACAGACACACACACACATATACATACATA [CACACA_site2665]”, the “gcPBM binding intensity (ln)” value came out at 8.41 ± 0.38. To “ATATATATATATTTATGTACATATTATTTATTCTTT [XGTACX_site6567]” belongs 9.94 ± 0.17; to TGTATGTATAATTGAGTGCACAGAAAAAAAAAAGAA, 9.6 ± 0.17; to CATTATATGATTTATGTGCACATTCATTTATTTTAA, 8.83 ± 0.099. For ATTATTAATAATTGTGTGCACAAATATTTATATGCT the value was 8.86 ± 0.092; for “CCTATAATAAATAATACACACATATTGTAAATATAT [CACACA_site7496]”, 8.46 ± 0.53; for “CATAATATATATTGAGCATGCTACTATTGTTAGAAA [TGCATGCA_site740]”, 9 ± 0.31. To “TTAGCAACTATTACTACACACATTTGTATTTAATTT [CACACA_site4961]” belongs 8.49 ± 0.35; to “AGGTACTTTTTTAAAACACACATATAATAAATACAC [CACACA_site4730]”, 8.84 ± 0.28; to “AACAGACAGAAACACACACACATATATATATATATA [CACACA_site3394]”, 10 ± 0.41. As to “AATGTGCTCGCTATTACACACTCATTGGGATAAACT [CACACA_site7043]”, the “gcPBM binding intensity (ln)” value was found to be 8.56 ± 0.4.

For the sequence “TTTTTTTTTTTTTTATGTACATATATATATTTTATT [XGTACX_site6915]”, the “gcPBM binding intensity (ln)” value was 8.61 ± 0.6. With “TTTTGTGATCTTACCACCTTTCATAATATTAATAAA [GTGCAC_negctrl_site360]”, the “gcPBM binding intensity (ln)” value came to 8.61 ± 0.31. As to “ACATATTATATATGTGTGCACATATATATATATTTA [GTGCAC_site9591]”, the “gcPBM binding intensity (ln)” value stood at 8.47 ± 0.13. To “TTAATAACGTAATGTAAATGTTTCATACCCTTTTTT [CACACA_negctrl_site988]” belongs 8.36 ± 0.43. For “TATATATATATATACACACACACACCCCAAAGCGTA [CACACA_site64]” the value was 10.4 ± 0.15.

Turning to “AGAAATGAAATATACACACATACATATATACATATA [CACACA_site4033]”, the “gcPBM binding intensity (ln)” value came to 8.49 ± 0.27. To “ATTCTACCACGCGATATACACACTTGTAGACATCTT [CACACA_site188]” belongs 8.97 ± 0.49; to “AAAAAAATTTTAAAATGTACAAATTTTAATATATAT [XGTACX_site7628]”, 8.55 ± 0.26; to “ACATTCACAAAATTTTGTACACATATATATATATAT [XGTACX_site3518]”, 10 ± 0.26. For “ATGCATATATTTATGTGTACATATATTTGTAGGGGG [XGTACX_site6063]” the value was 10.6 ± 0.19; for “TAAAATTTAAGTTATACACACTTAAGTAACATCATC [CACACA_site6395]”, 8.72 ± 0.37; for “AAAAATTTTAATTAGGAACACACATATATATATATA [CACACA_site9016]”, 10.1 ± 0.27.

Consider “TTTAATATGAATTTATGTACATATATATATATATAT [XGTACX_site6337]”, for which the “gcPBM binding intensity (ln)” value was 10.2 ± 0.35. To “ATGCTTCCTTAGGAATGTACACACATATATAATATG [XGTACX_site873]” belongs 8.69 ± 0.35; to “TTTTTATTTTTAAAGGCACACACATTTTTATTTTTA [CACACA_site8624]”, 8.41 ± 0.31. To “AGAAAAAAGAGGGATACACACAAACATATATTTATA [CACACA_site7122]” belongs 8.81 ± 0.29. To “ATATATATATGTTACTGTACTAATTTATATGTTAAT [XGTACX_site3341]” belongs 9.665 ± 0.064; to “TATCACAAAATATACTGTACATACAGGCAGTAATAT [XGTACX_site2487]”, 8.71 ± 0.34; to “TATACATGTATATATTGTACATATGTTTTTTTTACA [XGTACX_site3300]”, 8.86 ± 0.57.

Turning to “TTGCATTGATCAAACATACACACATGGTTAATAAAA [CACACA_site2084]”, the “gcPBM binding intensity (ln)” value was determined as 8.64 ± 0.47. To “AAAAAAAATATATTACAAAACTTAGGATCCTAATAT [CACACA_negctrl_site470]” belongs 8.48 ± 0.39; to “ATTTGTATATATTAATGTACACACATGCGTATGTTC [XGTACX_site7579]”, 8.73 ± 0.41. To “AAAAAAAAAAAACATACACACACATATATATATATA [CACACA_site8452]” belongs 10 ± 0.54. To “TATTATTTTAATTATTCACACATTATTATAAAAATT [CACACA_site5538]” belongs 8.3 ± 0.33; to “TCAAAGCACAGATACACACACATATATATATATATA [CACACA_site287]”, 10 ± 0.42. Turning to “AAATGAATTATATAATATATATAAATAAATAAATAA [CACACA_negctrl_site359]”, the “gcPBM binding intensity (ln)” value was determined as 8.46 ± 0.18.
